About 83,000 compounds went through this panel and 20% of them were active in at least one assay; those are over-represented in the sample as a whole.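 Compound tested at a single concentration for 48 hours in 96-well plates; a percent growth value below 10 was scored as active.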 A number with no mark means an inactive call. The source made the active and inactive calls.

This note sets out measurements from PubChem BioAssay (NCI).

What all share (test): NCI-60 one-dose screen, 48 h (100 = growth as untreated, 0 = no growth, -100 = all killed)
Conditions in all cases: 10 µM unless noted

The subject of assay [1] is DU-145 prostate.
Assay [2] relates to K-562 leukemia.
The test system of assay [3] is MALME-3M melanoma.
For assay [4], the system named is MDA-MB-231 breast.
Assay [5] concerns RXF 393 renal.
The test system of assay [6] is SF-268 CNS.
In assay [7] the test system is SF-295 CNS.
Assay [8] concerns SF-539 CNS.
Assay [9] deals with UACC-257 melanoma.
Assay [10] relates to M14 melanoma.
For assay [11], the system named is HCT-15 colon.
For assay [12], the system named is HT29 colon.
For assay [13], the system named is SNB-75 CNS.
Assay [14] deals with SNB-19 CNS.
Assay [15] has as its system U251 CNS.
Assay [16] relates to PC-3 prostate.
In assay [17] the test system is SK-MEL-5 melanoma.
Assay [18] has as its system UACC-62 melanoma.
Assay [19] relates to LOX IMVI melanoma.
The subject of assay [20] is SK-MEL-28 melanoma.

On to `CCCCNC(=O)Oc1ccc2c(=O)c3sc4c(=O)c5ccccc5c(=O)c4c3c(=O)c2c1`, for which the growth was -98.5% (active) in assay [1]; -34.3% (active) in assay [2]; -98% (active) in [3]; -22.2% (active) in [4]; -87.1% (active) in assay [5]; -48.1% (active) in [6]. The growth in assay [7] is -98.1% (active); in assay [8] it was -96.6% (active); in [9], -95.7% (active); in assay [10] it was -77.6% (active); in assay [11] it was -84% (active); in [12], -41.6% (active). The growth in assay [13] is -98.3% (active); in assay [14], -93.6% (active); in assay [15], -73% (active); in assay [16] it was -15.5% (active); in [17], -96.9% (active); in assay [18], -75% (active). Moreover, the growth is -72.9% (active) in assay [19] and -73.3% (active) in assay [20].
As for `c1ccc(-c2nc([P+](c3ccccc3)(c3ccccc3)c3ccccc3)c(N3CCOCC3)o2)cc1`, the growth was 18.6% in assay [1]; 10.4% in assay [2]; 4.6% (active) in [3]; -14.8% (active) in assay [4]; -4.62% (active) in assay [5]; 18.3% in assay [6]. In addition, the growth in assay [7] was 0.0601% (active); in assay [8] it was 6.52% (active); in assay [9], -9.47% (active); in assay [10] it was 4.76% (active); in assay [11], 79.3%; in assay [12], 0.225% (active). Besides, the growth was 1.4% (active) in assay [13]; 8.73% (active) in assay [14]; 10.1% in assay [15]; 6.1% (active) in assay [16]; -93.1% (active) in assay [17]; -37.1% (active) in assay [18]. Besides, the results for the growth in [19] and in assay [20] were 4.66% (active) and 21.9%, respectively.
In the case of `COc1ccc2c(c1)O/C(=C\c1cccc(OCC(=O)Nc3nc(C)c(C)s3)c1)C2=O`, the growth is -96.2% (active) in assay [1]; -41.3% (active) in assay [2]; -54% (active) in assay [3]; 21.2% in assay [4]; -66.3% (active) in assay [5]; -55.4% (active) in assay [6]. For the same compound, the growth was -80.2% (active) in assay [7]; -78.9% (active) in [8]; 88.5% in assay [9]; -15.1% (active) in assay [10]; 94.1% in assay [11]; -29.9% (active) in assay [12]. For the same compound, the growth in assay [13] is -63.1% (active); in assay [14], 88.5%; in [15], -64.5% (active); in assay [16], -38.7% (active); in assay [17], 111%; in assay [18], 81.7%. Moreover, the growth in [19] is -68% (active); in assay [20] it was 84.8%.
`CC1=C(SCCC(=O)OC(C[Se]C2=C(C)C(=O)c3ccccc3C2=O)C(=O)NCCCCCC(=O)OCc2ccccc2)C(=O)c2ccccc2C1=O` (stereo not given): the growth is 39.1% in [1]; 21.6% in assay [2]; 45.6% in [3]; 59% in [4]; 57.8% in assay [5]; 48.8% in assay [6]. In addition, the growth in [7] was -7.98% (active); in [8] it was 9.31% (active); in assay [9], 45.4%; in assay [10] it was -1.57% (active); in assay [11] it was 56.5%; in [12], 25.9%. Also, the growth was 55.5% in [13]; 38.6% in assay [14]; 22.9% in assay [15]; 11.4% in assay [16]; 8.74% (active) in assay [17]; 65.2% in assay [18]. Also, the growth in assay [19] is 39.7%; in [20] it was 53.6%.
For the compound `O=[N+]([O-])c1ccc(N2c3ccncc3Sc3ccncc32)cc1`, the growth was 117% in assay [1]; 83% in assay [2]; 122% in assay [3]; 77.1% in assay [4]; 83.6% in assay [5]; 129% in [6]. The growth in assay [7] is 103%; in assay [8], 99.3%; in assay [9], 113%; in assay [10] it was 106%; in assay [11], 96.5%; in assay [12], 121%. Besides, the growth in [13] was 98.9%; in assay [14], 107%; in [15] it was 93.4%; in assay [16], 88.1%; in assay [17], 112%; in assay [18] it was 93.2%. Besides, the growth is 81.7% in [19] and 115% in assay [20].
Take `COc1cc(C2CC(=O)Nc3c2c(C)nn3-c2nc3ccccc3[nH]2)cc2c1OCC(=O)N2` (stereo not given): the growth in assay [1] was 111%; in [2] it was 89.3%; in assay [3] it was 117%; in assay [4], 55.8%; in assay [5], -0.584% (active); in assay [6], 48.8%. The growth was 19.1% in [7]; 50.6% in assay [8]; 69.6% in [9]; 34.8% in [10]; 95.3% in [11]; 66.9% in assay [12]. Besides, the growth is 19.3% in [13]; 49.1% in assay [14]; 55.2% in assay [15]; 69.1% in [16]; 52.3% in assay [17]; 65.5% in [18]. Besides, the growth in assay [19] was 51.2%; in [20], 65.4%.
`CC1=NOC(=O)/C1=C\c1ccc(O)cc1`: the growth in assay [1] is 111%; in assay [2], 98.2%; in [3], 100%; in [4], 95.1%; in [5] it was 115%; in assay [6] it was 98.4%. The growth in assay [7] is 99.6%; in [8], 98.8%; in assay [9], 101%; in assay [10], 103%; in assay [11] it was 104%; in assay [12] it was 106%. Also, the growth in assay [13] was 77.9%; in [14], 99%; in assay [15], 101%; in assay [16], 101%; in assay [17] it was 101%; in assay [18] it was 100%. For the same compound, the growth in [19] was 96.8%; in assay [20], 103%.
With `CCN(CC)c1ccc2nc3c4ccccc4c(=NC(=O)c4ccccc4-c4c5ccc(N(CC)CC)cc5[o+]c5cc(N(CC)CC)ccc45)cc-3oc2c1`, the growth is -89.4% (active) in assay [1]; -85.7% (active) in assay [2]; 54.9% in assay [3]; 52.8% in [4]; 61.6% in assay [5]; 60.5% in [6]. The growth in [7] is -50.3% (active); in [8] it was 67%; in [9], 49.7%; in assay [10], -3.37% (active); in [11], 6.13% (active); in [12], 1.92% (active). In addition, the growth in assay [13] is 67.7%; in assay [14] it was -22.3% (active); in [15], 20.5%; in [16], 12.1%; in assay [17] it was -69.8% (active); in [18] it was 67.5%. For the same compound, the growth is -30.4% (active) in assay [19] and 97.4% in assay [20].
